# PubChem BioAssay AID778 (Sanford-Burnham Center for Chemical Genomics, 2007)
# Among all 96,000 compounds or so, about 20,000 (21%) were called active. Not all results are given here. Unmarked numbers belong to inactive results.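 The calls were made as follows: active = CYP2C19 inhibition above a set limit at 5 µM in the primary screen (cut at about 50% in these data); inactive = the rest.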 Non-standard residues stand in square brackets, D forms with d. Residues, ends and D or L forms follow the SMILES beside them. ξ: configuration not given here. ξV = CC(C)C(N)C(=O)O
# Target: Cytochrome P450 2C19 (Homo sapiens) (UniProt P33261)
# Sequence (P33261 whole entry, looked up): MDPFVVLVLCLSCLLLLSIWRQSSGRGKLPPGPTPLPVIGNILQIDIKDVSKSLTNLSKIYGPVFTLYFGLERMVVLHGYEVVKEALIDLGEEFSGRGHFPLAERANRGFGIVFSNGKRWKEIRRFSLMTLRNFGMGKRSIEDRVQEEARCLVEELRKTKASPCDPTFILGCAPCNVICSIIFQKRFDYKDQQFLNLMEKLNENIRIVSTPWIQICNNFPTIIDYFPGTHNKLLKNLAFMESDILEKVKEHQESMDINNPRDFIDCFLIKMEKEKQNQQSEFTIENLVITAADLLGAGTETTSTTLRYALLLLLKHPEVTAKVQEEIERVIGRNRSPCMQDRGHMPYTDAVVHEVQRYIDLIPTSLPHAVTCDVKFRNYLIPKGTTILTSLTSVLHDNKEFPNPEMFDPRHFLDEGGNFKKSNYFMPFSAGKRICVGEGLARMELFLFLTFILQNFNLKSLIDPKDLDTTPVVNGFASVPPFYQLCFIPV
# Assay: blockers of cytochrome P450 2C19 activity – biochemical, luminescence, ADME assay, primary screen (AID 778);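 also: plate controls were negative control wells for no effect and 2.5 mM tranylcypromine positive control for full effect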
# Settings: CYP2C19 Supersomes, luciferin-H EGE luminescence, 30 min; at 5 µM; stronger effect = higher value
row,Compound,inhibition
1,C=C(C)CSc1nc(N)c2c3c(sc2n1)CCC3,60.4% (active)
2,CC(=O)NS(=O)(=O)c1ccc(NC(=O)/C=C/c2ccccc2Cl)cc1,4%
3,Fc1ccc(CNc2nc3ccccc3n3nnnc23)cc1,6%
4,O=C(CSc1ncnc2c1cnn2CCc1ccccc1)Nc1ccc(F)cc1,7.1%
5,COc1ccc(CCNC(=O)C2CCCN(Cc3nc(-c4cccc(Cl)c4)oc3C)C2)cc1OC (configuration not stated),87.1% (active)
6,CC(=O)OC(C(=O)NCCc1ccccc1)c1cccnc1 (configuration not stated),0%
7,O=C(NCCc1ccccc1)/C(=C\c1ccc([N+](=O)[O-])cc1)NC(=O)c1ccccc1,-1.2%
8,COCCn1c(CN(Cc2ccccc2)Cc2ccccc2)nc2c1c(=O)n(C)c(=O)n2C,76.4% (active)
9,COc1cc(C2C(C(=O)Nc3ccc(F)cc3)=C(C)Nc3nc(CCCO)nn32)cc(OC)c1OC (configuration not stated),11.1%
10,N#C/C(=C\c1ccccc1)c1n[nH]c(Cn2cncn2)n1,23.3%
11,COc1ccc(OC)c(NC(=O)c2cnn(-c3ccccc3Cl)c2NC(=O)c2ccco2)c1,-0.9%
12,CC(C)Cn1cnc2c1c(=O)n(CC(O)c1ccccc1)c(=O)n2CC(C)C (configuration not stated),58.8% (active)
13,COc1ccc(NS(=O)(=O)c2ccc(NC(=S)NC(=O)CC(C)C)cc2)cc1,25.1%
14,N/C(Cc1ccc([N+](=O)[O-])cc1)=N\OC(=O)COc1ccc2ccccc2c1,4.3%
15,Cc1nc2ccc(C(=O)N3CCSCC3)cc2s1,-5.2%
16,CCCc1cc(-c2n[nH]c(=S)n2Cc2ccccc2)cs1,5.4%
17,Cc1ccc(CNC(=O)CCNS(=O)(=O)c2cccc3nonc23)cc1,15.9%
18,Cc1ccc(N(CC(O)CN2CCCC2)S(=O)(=O)c2ccccc2)cc1 (configuration not stated),16.8%
19,CCCS(=O)(=O)N1CCN(C(=O)c2cccs2)CC1,11%
20,CCOC(=O)CSC1=C(C#N)C(c2ccco2)C(C(=O)OCc2ccccc2)=C(C)N1 (configuration not stated),72.5% (active)
21,O=C(CSc1nc(-c2ccco2)cc(C(F)(F)F)n1)N1CCc2ccccc2C1,42.7%
22,O=C(NCc1ccccn1)c1cnc2sccn2c1=O,-12.6%
23,O=C(c1cccc(N2CCCC2=O)c1)N1CCOCC1,-8.7%
24,CC(C)C(c1nnnn1C1CCCC1)N1CCN(c2ccccc2F)CC1 (configuration not stated),8%
25,CC(=O)NC(C(=O)NCC(N)=O)C(C)C (configuration not stated) (Ac-[ξV]-Gly-NH2),-4%

row,Compound,inhibition
1,Cc1ccc(NC(=S)NC(NC(=O)Cc2cccc3ccccc23)C(Cl)(Cl)Cl)cc1 (configuration not stated),49.5%
2,CCOC(=O)CN(C(=O)CN1CCOCC1)c1ccc(Br)cc1,64.6% (active)
3,CNC(=O)c1nnc(Cc2ccc(Cl)cc2)o1,45.2%
4,O=C(Nc1nnc(SCc2ccc(Cl)cc2Cl)s1)C1COc2ccccc2O1 (configuration not stated),38.1%
5,Cn1c(=O)c2c(nc(SCC(=O)Nc3ccccc3N3CCCCC3)n2C)n(C)c1=O,86.6% (active)
6,Cc1ccc(S(=O)(=O)NCC(=O)N(CC(=O)NC2CCCCC2)Cc2ccco2)cc1,15.5%
7,Cc1ccc(-c2c3c(=O)n(C)c(=O)n(C)c3cn2-c2ccccc2O)cc1,19%
8,CC(C)Oc1ccc(C2NC(=O)NC2=O)cc1 (configuration not stated),-16.7%
9,CN1CCN(S(=O)(=O)c2ccc(NC(=O)c3ccco3)cc2)CC1,-15.6%
10,Cc1ccccc1C(OCC(O)CN1CCCCC1CCO)c1ccccc1 (configuration not stated),18%
11,O=C(Nc1ccccc1)OCc1cc(-c2ccc(Cl)cc2)on1,16.6%
12,O=C(CN1C(=O)c2ccccc2S1(=O)=O)N1CCc2ccccc21,-7.4%
13,CCOc1cc2[nH]c(=S)n(Cc3ccc(C(=O)NCCOC)cc3)c(=O)c2cc1OCC,-10.8%
14,CCOC(=O)C1=C(c2ccccc2)N=C2SCC(=O)N2C1c1ccc(O)c(OC)c1 (configuration not stated),79.4% (active)
15,c1csc(-c2nc(-c3ccncc3)no2)c1,72.2% (active)
16,COc1ccc(-n2nnc3c(=O)n(CC(=O)OCc4ccccc4)cnc32)cc1,3.9%
17,CCOC(=O)Nc1ccc2c(c1)N(C(=O)CN1CCN3CCCC3C1)c1ccccc1CC2 (configuration not stated),18.2%
18,O=C1NC(c2cc3c(cc2Cl)OCO3)Oc2ccccc21 (configuration not stated),55.5% (active)
19,O=C(c1cccnc1NCc1ccccc1)N1CCOCC1,5.8%
20,Cc1ccc2c(C(=O)CN3CCCC3)c(C)[nH]c2c1,26.2%
21,O=C(OCC#CCSc1nnc(-c2ccncc2)o1)c1sc2ccccc2c1Cl,-11.8%
22,NC(=O)CSC1=Nc2ccccc2C2=NC(CCC(=O)NCc3ccc(F)cc3)C(=O)N12 (configuration not stated),47.9%
23,Cc1ccc(S(=O)(=O)N2CCC(C(=O)N[C@@H](C)C(=O)NCCc3ccccc3)CC2)cc1,10.5%
24,Cc1ccc2c(c1)N(C(=O)CCC(=O)N1CCc3ccccc3C1)CCO2,39.4%
25,COc1ccccc1-c1cc(C(=O)N2CCCCC2)no1,52.8% (active)

row,Compound,inhibition
1,CCc1c(C)[nH]c(=S)c(C#N)c1C,-1.3%
2,CCS(=O)(=O)N1CCCC(C(=O)NCCCN(C)Cc2ccccc2)C1 (configuration not stated),-3%
3,CCOC(=O)C(=CNc1cccc(C)n1)C(=O)OCC,8.8%
4,O=C(CSc1nnc(-c2ccc(NS(=O)(=O)c3ccccc3)cc2)o1)NCC1CCCO1 (configuration not stated),46.1%
5,CCCCNC(=O)CSc1nccn1Cc1ccccc1,53.8% (active)
6,CC1(C)Cc2cccc(OCC(=O)Nc3nccs3)c2O1,60.6% (active)
7,CCCc1nc2ccccc2c(=O)n1NC(=O)c1c(O)c2ccccc2[nH]c1=O,-11.7%
8,CCOC(=O)c1c(NC(=O)c2cccs2)sc(C)c1C,-10.4%
9,CCCn1c(=NC(C)=O)c(C(=O)OCC)cc2c(=O)n3ccccc3nc21,-6.3%
10,CCOc1ccc(C(CC(=O)O)NC(=O)COc2ccccc2)cc1 (configuration not stated),-2.9%
11,COc1ccc(NC(=O)CSc2nc(N)c(-c3ccccc3)c(=O)[nH]2)cc1,2%
12,Cc1nc(C)c(C(=O)Nc2ccc(C)c(F)c2)o1,-9%
13,O=C1CCCCC(=O)c2ccccc2N1,12.2%
14,CS(=O)(=O)N(C(=O)NC(=O)NC1CCS(=O)(=O)C1)C1CCCCC1 (configuration not stated),-6.1%
15,Cc1cccc(C)c1N1CCN(S(=O)(=O)N2CCOCC2)CC1,22.7%
16,O=C(O)C1CC=CCC1C(=O)Nc1ccccc1C(=O)N1CCN(c2ccccc2)CC1 (configuration not stated),-10.7%
17,Cc1ccc(CCn2c3c(c4ccccc42)CN(C)CC3)cn1,7.8%
18,CCn1nnc(NC(=O)c2cc(Cl)c(OC)c(Cl)c2)n1,61.3% (active)
19,O=S(=O)(c1ccc(Br)cc1)c1nc(-c2ccccc2)oc1NCc1cccnc1,18.4%
20,O=S(=O)(c1cccc(S(=O)(=O)N2CCC(n3nnc4ccccc43)CC2)c1)N1CCCCC1,94.7% (active)
21,O=C(Nc1ccc(Cl)cc1)N1CCc2[nH]c3ccccc3c2C1,13.4%
22,COC(=O)c1sc(=S)n(-c2ccc(Cl)cc2)c1C,62.9% (active)
23,COc1ccc(-c2csc(N3CCN(Cc4ccc5c(c4)OCO5)CC3)n2)cc1,-20.9%
24,S=C(NCc1cccs1)Nc1ccc(Cl)cc1,89.7% (active)
25,Nc1nc2n(n1)C(c1ccco1)CC(c1ccc(Cl)c(Cl)c1)N2 (configuration not stated),31%

row,Compound,inhibition
1,Cc1ccc(C(=O)c2c(NC(=O)c3ccccc3)sc(C)c2C)cc1,23.7%
2,Cc1ccc(C(C)C)c(OCc2nnc(SCC(=O)Nc3nccs3)n2C)c1,17%
3,O=C(O)C1CCN(S(=O)(=O)N2CCOCC2)CC1,-3%
4,Cc1noc(C)c1C(=O)NC(C)c1ccc2c(c1)OCO2 (configuration not stated),64.5% (active)
5,O=C(C1CCC1)N1CCc2cc(S(=O)(=O)NCc3cccnc3)ccc21,10%
6,COc1cccc(C(=O)Nc2c3c(nn2-c2cccc(C)c2C)CS(=O)(=O)C3)c1OC,-2.2%
7,Cc1ccc2nc(SCc3nnc(-c4ccccc4[N+](=O)[O-])o3)c(C#N)cc2c1,17.1%
8,CCn1c2ccccc2c2cc(NC(=S)N3CCOCC3)ccc21,11.1%
9,CC(Sc1nncs1)C(=O)NCc1ccc2c(c1)OCO2 (configuration not stated),75.7% (active)
10,CCOc1ccccc1N(CC(=O)Nc1ccccc1C(=O)OC)S(C)(=O)=O,14.5%
11,COC(=O)Cn1c2ccc(C)cc2c2nc(C)sc21,-3.3%
12,Cc1ccc(-n2ncc3c(=O)[nH]cnc32)c(C)c1,-3.8%
13,COc1ccc(C2CC(=O)n3c(nc4ccccc43)S2)cc1OC (configuration not stated),11.9%
14,Cc1ccc(Cc2cnc(NC(=O)/C(C#N)=C/c3ccc(-c4cccc([N+](=O)[O-])c4)o3)s2)cc1,-3.9%
15,O=C(Nc1cccc2cccnc12)c1cccc(N2C(=O)CCC2=O)c1,22.2%
16,Cc1ccc(C(=O)OCC(=O)NCc2ccc3c(c2)OCO3)s1,64% (active)
17,CC(C)c1ccc(NC(=O)CCN2C(=O)c3ccc([N+](=O)[O-])cc3C2=O)cc1,8.5%
18,O=c1c2cc3c(=O)n(CC4CCCO4)c(=O)c3cc2c(=O)n1CC1CCCO1 (configuration not stated),0.8%
19,COc1ccc(Cl)cc1C(=O)Nc1ccc(N(C)C(C)=O)cc1,25.6%
20,C#CCN(N(C)c1ncc(C(F)(F)F)cc1Cl)S(=O)(=O)c1ccc2ccccc2c1,94.5% (active)
21,Cc1cc(=O)n2nc(N3CCCC3C(=O)NCCCN3CC(C)CC(C)C3)sc2n1 (configuration not stated),2.4%
22,Cc1cc(C(=O)Nc2c(C)nn(Cc3ccccc3)c2C)on1,11.7%
